# Most compounds without a hit are left out; they make up all but 11% or so of the library.
# Tau fibril FP – blocks human tau fibril formation measured by polarization. P10636. K18 P301L tau heparin fibrillization, Alexa594 FP, 6 h. Potency, µM (doses to about 57.7 µM), without a hit: top-dose activity, negative = inhibition, most hits filed as inhibitors. 0.39% of 280,000 active. AID 1468; further: potency means the concentration at half of the fitted maximal effect; nearly all actives have a fitted effect of over 55% in size
# Target sequence (P10636 561-689 P618L limits assumed): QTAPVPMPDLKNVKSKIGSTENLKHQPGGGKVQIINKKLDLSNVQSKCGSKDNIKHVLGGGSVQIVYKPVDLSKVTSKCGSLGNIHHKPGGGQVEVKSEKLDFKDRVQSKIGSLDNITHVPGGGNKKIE
#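 Steps: dispense K18 P301L tau (15 uM plus 0.24 uM Alexa 594 tracer, final) in pH 7 sodium acetate; add compound; add heparin (20 uM final); incubate 6 hr, 37 C; add ThT (30 uM final); after 1 hr ambient, read FP.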
# Tau fluor counter – counter-screen for tau fibril formation inhibitors; 0.93% of 280,000 active; Potency, µM (doses to about 57.7 µM), without a hit: at the top dose activity change, negative = decrease; tau K18 P301L Alexa594 fluorescence, heparin fibrillization; further: potency means the concentration at half of the fitted maximal effect; nearly all actives have a fitted effect of over 55% in size
#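 Human K18 P301L tau (15 uM unlabeled plus 0.24 uM Alexa 594-labeled, final) in 100 mM sodium acetate pH 7 was mixed with compound and 20 uM heparin and incubated 6 hr at 37 C.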
# Sfp inh – blocks B. subtilis Sfp PPTase activity. Biochemical Sfp PPTase activity, qHTS. Potency, µM, inactives show largest response in the series, negative = inhibition, actives largely listed as inhibitors. 3.5% of 310,000 active;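 further: the enzyme is Sfp with the accession as filed and its product quenches rhodamine fluorescence; potency means the concentration at half of the fitted maximal effect; 0% = enzyme reaction without inhibitor and -100% = no enzyme wells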
#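 Buffer: 50 mM Hepes-Na pH 7.6, 10 mM MgCl2, 0.01% Nonidet P-40, 0.01% BSA. Enzyme 15 nM, pre-exposed to compound 15 min; substrates then added and fluorescence change tracked over 30 min.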
# G9a inh – G9a (human) methyltransferase inhibition; Q96KQ7; G9a H3K9 monomethylation, AlphaScreen, 2 h; Potency, µM (series often up to 102 µM), inactives show at the top dose activity, negative = inhibition, actives largely listed as inhibitors; 8.8% of 350,000 active; AID 504332; further: potency means the concentration at half of the fitted maximal effect; nearly all actives have a fitted effect of over 75% in size
# Target sequence (Q96KQ7 913-1193 limits assumed): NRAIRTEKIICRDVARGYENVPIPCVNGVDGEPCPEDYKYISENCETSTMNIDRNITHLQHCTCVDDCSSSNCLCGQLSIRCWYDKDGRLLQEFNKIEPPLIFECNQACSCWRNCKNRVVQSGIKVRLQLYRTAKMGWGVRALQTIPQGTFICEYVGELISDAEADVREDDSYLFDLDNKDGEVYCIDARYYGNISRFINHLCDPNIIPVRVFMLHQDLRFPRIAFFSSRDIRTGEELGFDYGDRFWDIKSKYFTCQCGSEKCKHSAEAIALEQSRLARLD
#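 Quantitative HTS format: methyltransferase activity on a biotin-tagged H3K9 peptide is measured by AlphaScreen, using a rabbit anti-monomethyl-H3K9 antibody with streptavidin donor and anti-IgG acceptor beads. Final levels are 20 nM enzyme, 500 nM peptide, 20 uM SAM; 2 h RT.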
# Tau ThT inhib – tau fibrillization inhibition (ThT binding). recombinant tau K18 P301L (four-repeat tau fragment), heparin-induced fibrillization, ThT fluorescence. P10636. 2.1% of 270,000 active. Potency, µM (series often up to 57.4 µM), inactives show top-dose activity, negative = inhibition, actives largely listed as inhibitors. AID 1460; further: potency means the concentration at half of the fitted maximal effect; nearly all actives have a fitted effect of over 55% in size
#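 Tau K18 P301L fragment (15 uM unlabeled plus 0.24 uM Alexa 594-labeled) in 100 mM sodium acetate pH 7 with compound, fibrillization induced by 20 uM heparin for 6 hr at 37 C. Thioflavin T (30 uM) added, fluorescence read after 1 hr (ex 450, em 510 nm).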
# FBPA coupling cs – coupling enzyme interference in Giardia aldolase counter-screen. coupling enzyme system counterscreen, AmpLite Red fluorescence. activity change, negative = inhibition, % at 58.2 µM, hits read low. 0.67% of 290,000 active. AID 2472; in the data active means activity change below about -30%
#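 Coupling enzymes only (glyceraldehyde-3-phosphate) + compound, at 57.5 uM final, 10 min RT; add substrate/coupling/AmpLite Red mix, 20 min RT; fluorescence ex 525/em 598 nm. Actives flag coupling-system interference.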
# * marks the source's active call; other numbers are inactive results; ? = inconclusive; . = not tested or not shown; ! = not confirmed by another sample; [ ] = dose if it differs, or a comment. Unless noted, the call rests on the fitted dose curve; in most records, active means well fitted curve in the direction sought with a large enough effect; inconclusive means small, poorly fitted or top-dose-only effect, or another doubt; inactive means no such curve, though single readings can be large; an effect the other way counts as inactive or inconclusive. Unless noted, on the % scale 0 is the no-effect control and ±100 the full control effect.
SMILES,Tau fibril FP,Tau fluor counter,Sfp inh,G9a inh,Tau ThT inhib,FBPA coupling cs
C=C1c2cccc(OC)c2O[C@H](C(=O)OCC)[C@@H]1CC(CC)CCCC (some centres undefined),0%[81.3 µM],-11%[81.3 µM],28%,71%,-14%[81.4 µM],-5
O=C(c1cccs1)N1CCC(N2CCN(c3ccccc3)CC2)CC1,3%,-6%,?,14µM*,?,-5
Cc1ccc2c(c1)c(=O)c(C(=O)c1ccc3c(c1)OCO3)cn2Cc1cccc(F)c1,0%,-9%,.,-3%[59 µM],-6%,.
Cc1sc2nc(CC(=O)N3CCCC3)[nH]c(=O)c2c1C,-2%,4%,?,28µM*,0%,-2
Cc1c(NC(=O)c2ccc(Cl)nc2)cccc1-c1nc2cccnc2s1,0%,-5%,13%,21%,.,2
Cc1cc(C)c2c(CN3CCN(Cc4ccccc4)CC3)cc(=O)oc2c1,.,.,-18%,?,.,1
COc1cccc(C(=O)N2CCN(C(=O)C3COc4ccccc4O3)CC2)c1 (centres undefined),.,.,-2%,36%,.,.
CC(C)c1ccc(O)c(NC(=S)NC(=O)CCc2ccccc2)c1,4%,-24%,?,-4%,?,-1
COc1ccc(C(=O)O/N=C(\N)Cc2ccc([N+](=O)[O-])cc2)c(OC)c1,4%,-15%,7%,.,?,0
NC(=O)C1CCN(C(=O)CCc2nc3sc4c(c3c(=O)[nH]2)CCCC4)CC1,.,.,.,50µM*,.,.
CCOC(=O)C1=C(C)N(c2ccc(C)cc2)C(=O)/C1=C\c1ccc(O)c(OC)c1,?,?,45µM*,.,25µM*,-17
Cc1cc(-c2csc(NCc3ccccc3)n2)c(C)n1C,-14%,?,?,8.9µM*,?,-8
CCN(CC)c1ccc(/C=N/N2CCN(c3ccccc3OC)CC2)cc1,.,.,-22%,8.9µM*,.,6
O=C(/C=C/c1cccs1)c1ccc([N+](=O)[O-])cc1,12%,-16%,-2%,.,?,-1
c1ccc(Nc2cccc(Nc3ccccc3)n2)cc1,3%,13µM*[quencher],-4%,7.9µM*,14µM*,-6
O=C(Nc1cccc(F)c1)N1CCN(C(=O)c2ccco2)CC1,.,.,11%,-1%[12.7 µM],.,.
O=S(=O)(c1ccccc1F)N(Cc1ccco1)Cc1nnc(-c2ccccc2Br)o1,2%,-26%,-6%,79µM*,-17%,-3
CC(C)(C)OC(=O)N/N=C/c1ccc(N2CCOCC2)s1,0%,-16%,-8%,16µM*,?,3
COc1ccc(NC(=O)Cn2c(=O)n(CCCC(=O)NCc3ccccc3Cl)c(=O)c3ccccc32)c(OC)c1,0%,?,.,-11%[59 µM],-21%,.
O=C(Nc1ccc(Cc2ccncc2)cc1)C1CC1,6%,1%,8%,7%[59 µM],-8%,-1
CCc1nc(SCC(=O)Nc2ccc(N(C)C)cc2)c2ccccc2n1,-3%,-21%,?,10µM*,.,3
CCOC(=O)c1sc(=S)n(-c2cc(OC)ccc2OC)c1N,?,-18%,-89%,?,?,4
COCCNC(=S)NCc1cccs1,3%,0%,2%,28µM*,0%,4
CCN(CC)S(=O)(=O)c1ccc(C(=O)OCn2c(SC)nnc(C)c2=O)cc1,4%,-2%,8%,-2%[59 µM],2%,3
CCc1ccc(NC(=O)[C@H](C)NC(=O)C2CCN(C(=O)[C@@H](N)C(C)C)CC2)cc1,.,.,14%,50µM*,.,-1
SMILES,Tau fibril FP,Tau fluor counter,Sfp inh,G9a inh,Tau ThT inhib,FBPA coupling cs
Nc1cnccc1C(=O)O,?,-13%,25µM*,?,?,-51*
Nc1c(-c2ccc(Cl)cc2)cnn1-c1ccccc1,.,.,9%,-1%,.,0
O=c1[nH]cnc2sc3c(c12)CN(Cc1ccccc1)CC3,.,.,5%,25µM*,.,3
CC(=O)Nc1ccc(NC(=O)CNC(=O)c2cccc(C)c2)cc1,.,.,9%,11%[59 µM],.,3
COc1ccc(S(=O)(=O)NCCc2csc(-c3ccc(F)cc3)n2)cc1,-1%,-21%,.,25%[59 µM],-9%,.
C=CCn1c(-c2ccc(Cl)cc2)cnc1SC(C)C(=O)NC(N)=O (centres undefined),1%,-7%,12%,?,-11%,0
CC1CCN(C(=O)COC(=O)c2ccc3c(c2)C(=O)N(Cc2ccco2)C3=O)CC1,.,.,.,56µM*,.,.
O=C(Nc1ccccc1N1CCOCC1)c1cc(-c2ccco2)nc2ccccc12,0%,?,-16%,?,?,0
CN(C)c1ccc(NC(=O)CN2C(=O)c3ccccc3C2=O)cc1,.,.,-1%,?,.,4
Cc1ccc(CNC(=O)c2c[nH]c3ccc(S(=O)(=O)Nc4ccc(C(C)C)cc4)cc3c2=O)cc1,?,?,.,-1%[59 µM],9%,.
CCOc1ccc(NCc2cccn2-c2nnc(N3CCC(C(=O)NCCCN4CCCCC4)CC3)s2)cc1,.,.,0%,40µM*,.,.
CN(C)S(=O)(=O)c1cccc(NC(=S)Nc2cc(Cl)cc(Cl)c2)c1,25µM*,?,50µM*,?,-11%,0
Cc1cccc2sc(N(CCCN(C)C)C(=O)COc3ccc(Cl)cc3)nc12,?,?,?,50µM*,-6%,1
C=CC[n+]1c(-c2ccc(Cl)cc2Cl)csc1Nc1ccc(NC(C)=O)cc1,?,25µM*[quencher],-3%,40µM*,?,0
O=C1C(c2[nH]c3ccc(S(=O)(=O)O)cc3c2O)=Nc2ccc(S(=O)(=O)O)cc21,?,-22%,22µM*,18µM*,8.9µM*,-38*
COCCCN1C(=O)C(=O)/C(=C(/O)c2ccc(C)cc2)C1c1ccccc1 (centres undefined),-4%,2%,23%,50µM*,-14%,4
Oc1ccccc1/C=N/n1c(-c2ccccc2)n[nH]c1=S,.,.,?,1.6µM*,.,-1
COc1cccc(OC)c1C(=O)Nc1cc(Cl)ccc1N1CCOCC1,-5%,-9%,2%,?,-10%,0
COc1cc(NC(=O)c2cc3c(=O)oc4ccc(C)cc4c3s2)cc(OC)c1OC,1%,-8%,.,8%[59 µM],5%,.
CC(=O)Nc1ccc(NC(=O)c2cc([N+](=O)[O-])cc([N+](=O)[O-])c2)cc1,.,.,-8%,50µM*,.,3
O=C(CC(Nc1cccc(Cl)c1Cl)C(=O)O)c1ccccc1 (centres undefined),-13%,6%,8.9µM*,28µM*,?,11
